The results in this text go back to PubChem BioAssay (NCATS).

Several values for one entry are separate records, joined by “and”; a condition that tells them apart may be missing. Identical values can stand only once. Inconclusive results are not listed. Values without a mark were called inactive. Activity calls are given as the source filed them. The call rests on the fitted dose curve; in most records, active means well fitted curve in either direction with a large enough effect (not every such curve was filed as active); inconclusive means small, poorly fitted or top-dose-only effect, or another doubt; inactive means flat fitted curve, though single readings scatter.
On the % scale 0 is the no-effect control and ±100 the full control effect.

The nature of one assay: NFAT Signaling Pathway (AID 444). As to conditions: Jurkat NFAT-bla M1, carbachol, beta-lactamase ratio, 5 h; at 7.69 µM (top of the series). An excerpt:
NCGC Assay Overview: The nuclear factor of activated T cells (NFAT) family of transcription factors has been found primarily in most immune system cells and some other non-immune cells. NFAT plays the immunomodulatory role, primarily in T-cell activation and differentiation. NFAT target genes are also involved in the regulation of apoptosis and differentiation in non-immune cell types. The NFAT sequence was engineered to the upstream of the ?-lactamase reporter gene and transfected into Jurkat cells with co-transfection of muscarinic receptor1 [provided by Invitrogen Corp]. When an extracellular stimulus, such as carbachol, binds to the GPCR M1 receptor, it stimulates a signaling cascade that activates NFAT response element and ?-lactamase expression by phosphorylating the NFAT binding protein. This cell based ?-lactamase reporter gene assay can accurately monitor any changes occurring along the NFAT pathway, and can be used for screening small molecule inhibitor or activator upon activation by carbachol EC50 concentration. A small molecular library were screened in a titration series resulting in AC50s (can be either IC50s or EC50s).
NCGC Assay Protocol Summary: The cells were prepared in RPMI 1640 medium containing 0.1% dialyzed FBS and 25 mM HEPES at 1.6 x 10^6cell/ml. The assay was performed in 1536-well plate format as follows: 5 ul of cell preparation 23 nl of compounds 1ul of carbachol (final concentration 1 uM) Briefly centrifuge the plates and incubate at 37 °C for 5 hours 1 ul of CCF4 dye mixture Incubate the plates at RT for 1 hour Read the plate in EnVision plate reader (Ex= 405nm, and Em1=460nm and Em2=530nm). The %Activity was determined from the ratio of 460nm/530nm. Data normalization and AC50 calculations were accomplished using GeneData software.
For the molecule `NCCSSCCN`, the activity change, negative = inhibition was 0.926%.
For `O=C(O)CC[C@@H](C(=O)O)N1C(=O)c2ccccc2C1=O`, the activity change, negative = inhibition is 15.2%.

The same assay, now with this note: Jurkat NFAT-bla M1, carbachol, beta-lactamase ratio, 5 h; at 17.2 µM (top of the series).
Turning to `CC(C)Cc1ccc([C@H](C)C(=O)O)cc1`, the activity change, negative = inhibition was -2.57%.

The assay is the same for the next values; noted with them: Jurkat NFAT-bla M1, carbachol, beta-lactamase ratio, 5 h; at 38 µM (top of the series).
As for `NCCSSCCN`, the activity change, negative = inhibition is -3.66%.
As for `CC(C)Cc1ccc([C@H](C)C(=O)O)cc1`, the activity change, negative = inhibition is -3.84% and 2.4%.
Turning to `O=C(O)CC[C@@H](C(=O)O)N1C(=O)c2ccccc2C1=O`, the activity change, negative = inhibition was -1.84%.

The same assay, now with this note: Jurkat NFAT-bla M1, carbachol, beta-lactamase ratio, 5 h; at 38 µM (top of the series) unless noted.
Turning to `Ic1ccc(N2CCN(Cc3c[nH]c4ncccc34)CC2)cc1`, the activity change, negative = inhibition is 0.65%.
Still for that read-out and setting: the result for `NCCNC(=O)c1ncsc1-c1cccc(F)c1` reads -3.73%; that for `CN(C)C(N)=NCCC[C@H](N)C(=O)O`, -0.969%.
On the same count and under the same terms, the result for `O=c1[nH]c2cc(Cl)c(Cl)cc2[nH]c1=O` reads 4.68%.
Still for that read-out and setting: the result for `CCCn1c(=O)c2[nH]c(-c3ccc(OCC(=O)NCCN)cc3)nc2n(CCC)c1=O` reads -8.17%; that for `O=C(O)c1cc([N+](=O)[O-])ccc1NCCCc1ccccc1`, 5.3%.
On to `Cc1ccc(O)c(N=Nc2ccccc2)n1`, for which the activity change, negative = inhibition is -10.8%.
On to `Cc1cc(NC(=O)Nc2ccc3c(ccn3C)c2)sn1`, for which the activity change, negative = inhibition was 10.3%.
In the case of `COc1ccccc1N1CCN(CCN(C(=O)c2ccc(I)cc2)c2ccccn2)CC1`, the activity change, negative = inhibition was -16.4%.
In the case of `CCCCCCCC/C=C\CCCCCCCC(=O)NCCO`, the activity change, negative = inhibition was -20.4%.
As for `O=S(=O)(c1cccc2c(I)cccc12)N1CCCNCC1`, the activity change, negative = inhibition is -18.6%.
In the case of `Oc1ccccc1O`, the activity change, negative = inhibition was 1.49%.
The same measure, in the same setting: the result for `N#C/C(=C\c1ccc(O)c(O)c1)C(=O)c1ccc(O)c(O)c1` reads -9.14%; that for `COc1cccc(C(=O)NCCN2CCN(c3ccc(Cl)cc3)CC2)c1`, 2.58%; that for `N#C/C(=C\c1ccc(O)c(O)c1)C(=O)NCc1ccccc1`, -14.7%.
As to `O=c1[nH]c2cc(C(F)(F)F)ccc2n1-c1cc(C(F)(F)F)ccc1O`, the activity change, negative = inhibition was 7.55%.
As for `CN1[C@@H]2CC[C@H]1CC(OC(c1ccccc1)c1ccccc1)C2` (stereo not given in full), the activity change, negative = inhibition is -83.5% [at 7.69 µM] (active).
For `O=C(O)Cc1ccc(-c2ccccc2)cc1`, the activity change, negative = inhibition was -2.29% [at 17.2 µM] and -12.1% [at 17.2 µM].
With `c1ccc(-c2ccccn2)nc1`, the activity change, negative = inhibition was -2.98%.
Same read-out and setting: the value for `Nc1ccc(O)c(C(=O)O)c1` was -25.5% [at 17.2 µM]; that for `N#C/C(=C\c1c[nH]c2ccccc12)C(=O)c1ccc(O)c(O)c1` was 0.356%.
For the molecule `CN1CCc2ccccc2Cc2[nH]c3ccccc3c2CC1`, the activity change, negative = inhibition is -7.31%.
The same measure, in the same setting: the value for `NC(=O)C(=O)O` was 5.77%; that for `COc1cc2c(CCNC(C)=O)c[nH]c2cc1Cl` was -9.13%.
Take `O=C(O)c1cc(=O)c2ccccc2[nH]1`: the activity change, negative = inhibition was 13.2%.
For the molecule `Cc1ccc(C(=O)c2ccc(CC(=O)O)n2C)cc1`, the activity change, negative = inhibition was -1.3% [at 17.2 µM].
Regarding `Nc1nc(Cl)nc2c1ncn2[C@@H]1O[C@H](CO)[C@@H](O)[C@H]1O`, the activity change, negative = inhibition is 22.4% [at 17.2 µM].
Same read-out and setting: the result for `NCCCS(=O)(=O)O` reads 29%; that for `Cn1c(=O)c2[nH]c(-c3ccccc3)nc2n(C)c1=O`, 3.48%; that for `O=C1C(SCCO)=C(SCCO)C(=O)c2ccccc21`, -94.5% (active).
Still for that read-out and setting: the value for `O=C(Nc1ccccc1)c1cc([N+](=O)[O-])ccc1Cl` was -5%.
Same read-out and setting: the value for `COc1ccc(/C=C/C(=O)Nc2ccccc2C(=O)O)cc1OC` was 22.7% [at 17.2 µM].
As for `NCCCCC(=O)O`, the activity change, negative = inhibition is -1.14%.
For `Oc1cc2c(cc1O)CN(C(=S)NCCc1ccc(Cl)cc1)CCC2`, the activity change, negative = inhibition is -18.1%.
